In the supplement of paper PMC13380429:

What was measured:
[1] = test system: Vero E6 infected with SARS-CoV-2; assay: morphology score (similarity to uninfected cells); higher = more like uninfected cells; settings: 24 h
[2] = test system: Vero E6 infected with SARS-CoV-2; assay: SARS-CoV-2 infection rate relative to infected DMSO; higher = more infection, active = 60 or less; settings: 24 h

Row | SMILES | morphology score [1] | SARS-CoV-2 infection rate [2]
1 | C[C@]1(c2nc3c(C(N)=O)cccc3[nH]2)CCCN1 [veliparib] (10 µM) | 0.206 | 109% (inactive)
2 | O=C(O)CCC(=O)c1ccc(-c2ccccc2)cc1 [fenbufen] (10 µM) | -0.0471 | 104% (inactive)
3 | CCC(=O)NC1CCc2cccc(OC)c2C1 (stereo not drawn) (10 µM) | -0.0478 | 93.5% (inactive)
4 | O=[N+]([O-])c1ncc[nH]1 [azomycin-(2-nitroimidazole)] (10 µM) | -0.138 | 105% (inactive)
5 | CC(C)S(=O)(=O)NC[C@H](C)c1ccc(-c2ccc(CCNS(C)(=O)=O)cc2)cc1 [mibampator] (10 µM) | 0.146 | 93% (inactive)
6 | Nc1c(CC(=O)O)cccc1C(=O)c1ccc(Br)cc1 [bromfenac] (10 µM) | -0.048 | 104% (inactive)
7 | Cc1ccc(S(=O)(=O)NC(=O)NN2CC3CCCC3C2)cc1 (stereo not drawn) [gliclazide] (10 µM) | 0.0635 | 106% (inactive)
8 | CCC(=O)O[C@]1(C(=O)CO)CC[C@H]2[C@@H]3CCC4=CC(=O)CC[C@]4(C)[C@H]3CC[C@@]21C (10 µM) | 0.188 | 102% (inactive)
9 | CC1=NN(c2ccccc2)C(=O)C1 [edaravone] (10 µM) | 0.127 | 101% (inactive)
10 | S=P(N1CC1)(N1CC1)N1CC1 [thiotepa] (10 µM) | 0.127 | 96% (inactive)
11 | Nc1nc(CC(=O)Nc2ccc(CCNC[C@H](O)c3ccccc3)cc2)cs1 [mirabegron] (10 µM) | -0.0704 | 102% (inactive)
12 | CC[C@H](C)n1cc(C)c2c(C(=O)NCc3c(C)cc(C)[nH]c3=O)cc(-c3ccc(N4CCNCC4)nc3)cc21 (10 µM) | -0.212 | 109% (inactive)
13 | Cc1ccc2c(Br)cc(Br)c(OC(=O)c3ccccc3)c2n1 [broxaldine] (0.833333 µM) | 0.246 | 103% (inactive)
14 | CC(=O)N1N=C(c2ccc(N)cc2)c2cc3c(cc2C[C@H]1C)OCO3 [talampanel] (10 µM) | -0.0668 | 104% (inactive)
15 | CC1(C)S[C@@H]2[C@H](NC(=O)[C@H](N)c3ccc(O)cc3)C(=O)N2[C@H]1C(=O)O [amoxicillin] (10 µM) | -0.146 | 102% (inactive)
16 | CCOC(=O)CCC(=O)O[C@H]1[C@H](O[C@@H]2[C@@H](C)[C@H](O[C@H]3C[C@@](C)(OC)[C@@H](O)[C@H](C)O3)[C@@H](C)C(=O)O[C@H](CC)[C@@](C)(O)[C@H](O)[C@@H](C)C(=O)[C@H](C)C[C@@]2(C)O)O[C@H](C)C[C@@H]1N(C)C [erythromycin-ethylsuccinate] (10 µM) | -0.215 | 118% (inactive)
17 | OC1(c2ccc(Cl)c(C(F)(F)F)c2)CCN(CCCC(c2ccc(F)cc2)c2ccc(F)cc2)CC1 [penfluridol] (0.833333 µM) | 0.173 | 79% (inactive)
18 | CC[C@H]1OC(=O)[C@H](C)[C@@H](O[C@H]2C[C@@](C)(OC)[C@@H](O)[C@H](C)O2)[C@H](C)[C@@H](O[C@@H]2O[C@H](C)C[C@H](N(C)C)[C@H]2O)[C@](C)(O)C[C@@H](C)CN(C)[C@H](C)[C@@H](O)[C@]1(C)O [azithromycin] (10 µM) | 0.236 | 98.5% (inactive)
19 | CC(C)n1c(=O)n(C(=O)N[C@H]2C[C@H]3CC[C@@H](C2)N3C)c2ccccc21 (10 µM) | 0.0156 | 106% (inactive)
20 | Cc1n[nH]c(C)c1Cc1sc2c(c1C(=O)N1C[C@H](O)CO1)c(=O)n(C)c(=O)n2CC(C)C (10 µM) | 0.0657 | 106% (inactive)
21 | O=C(O)C(=O)CBr [3-bromopyruvate] (10 µM) | -0.102 | 111% (inactive)
22 | CCC(C)CCCC(=O)N[C@@H](CCN)C(=O)N[C@H](C(=O)N[C@@H](CCN)C(=O)N[C@H]1CCNC(=O)[C@H]([C@@H](C)O)NC(=O)[C@H](CCN)NC(=O)[C@H](CCN)NC(=O)[C@H](CC(C)C)NC(=O)[C@@H](CC(C)C)NC(=O)[C@H](CCN)NC1=O)[C@@H](C)O (stereo partly drawn) [colistin] (10 µM) | 0.134 | 96.2% (inactive)
23 | COc1cc(N)c(Cl)cc1C(=O)N[C@@H]1CCN(CCCOc2ccc(F)cc2)C[C@@H]1OC (racemic) [cisapride] (10 µM) | -0.0266 | 112% (inactive)
24 | Cc1c(N)nc([C@H](CC(N)=O)NC[C@H](N)C(N)=O)nc1C(=O)N[C@H](C(=O)N[C@H](C)[C@@H](O)[C@H](C)C(=O)N[C@H](C(=O)NCCc1nc(-c2nc(C(=O)NCCCNCCCCN)cs2)cs1)[C@@H](C)O)[C@@H](O[C@@H]1O[C@@H](CO)[C@@H](O)[C@H](O)[C@@H]1O[C@@H]1O[C@H](CO)[C@@H](O)[C@H](OC(N)=O)[C@@H]1O)c1cnc[nH]1 [bleomycetin] (0.833333 µM) | 0.128 | 111% (inactive)
